p53null 39C tox: selectivity test: cytotoxicity in p53 null cells, nonpermissive temperature | H1299 p53-null (neo) cells, 39C, ATPlite viability, 24 h | Potency, µM (doses to about 46.1 µM), actives largely listed as cytotoxic | 55,000 tested, 0.97% active | AID 904; also: nearly all actives have a fitted effect of over 50% in size
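Concentration-response (up to 46 uM) was run for 24 h at the nonpermissive 39C on H1299-p53A138V or H1299-neo cells. ATP content was measured with ATPlite luminescence. AC50 values were Hill-modeled after normalizing between DMSO and 100 uM tamoxifen killing.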
SKOV3 invasion: inhibitors of ovarian cancer cell adhesion and invasion in omental model | SKOV3ip1-GFP adhesion/invasion on 3D omental model, fluorescence | Potency, µM (doses to about 45.8 µM), hits mostly inhibitors | 46,000 tested, 0.1% active | AID 1963576; also: nearly all actives have a fitted effect of over 65% in size
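Adhesion/invasion was scored as fixed GFP-labeled SKOV3ip1 cell counts (488/509 nm), normalized to DMSO and tomatine controls. Cancer cells in serum-free medium, with four compound doses (0.36-46 umol/L), sat 2 hr at RT then 16 hr at 37 C on a 48 hr fibroblast/mesothelial/ECM culture.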
S16 viability: S16 Schwann cell cytotoxicity | AID 1508642 | S16 Pmp22-F2sN Schwann cells viability, CellTiter-Glo, 24 h | 43,000 tested, 0.48% active | Potency, µM (doses to about 57.5 µM), actives largely listed as cytotoxic; also: nearly all actives have a fitted effect of over 65% in size
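Luminescence from CellTiter-Glo, read by CCD camera after a 15 min room-temperature incubation, served as the viability signal. Reporter Schwann cells (S16 Pmp22-F2sN) had been treated with pin-transferred compounds for 24 h at 37C.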
p53null 32C tox: selectivity test: cytotoxicity in p53 null cells, permissive temperature; H1299-neo p53 null cells, ATP luminescence, 24 h, 32C; Potency, µM (highest dose often 46.1 µM), hits mostly cytotoxic; 55,000 tested, 0.62% active; also: nearly all actives have a fitted effect of over 55% in size
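H1299-neo, 600 cells/well; overnight 37C; cpd up to 46 uM, 24 h at 32C; ATPlite luminescence after 20 min RT; normalized to DMSO (0%) and tamoxifen 100 uM (100% kill); Hill-fit AC50.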
PMP22 txn: PMP22 gene transcription modulation. S16 Pmp22-F2sN Schwann cells (luciferase reporters placed in the Pmp22 gene), FLuc/NLuc coincidence luminescence, 24 h. Potency, µM (top dose mostly 57.5 µM), usual class: inhibitors. 43,000 tested, 2% active. AID 1508649; active = clear falling dose curves in both reporters; inconclusive = both reporters move, but less clearly or upward; inactive = either reporter flat; the % is the NLuc reporter signal
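Transcriptional readout in edited S16(c9) cells: two luciferases reported from the Pmp22 locus, measured in turn after 24 h compound incubation.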
mTORC1 inh: reduces mTORC1 signaling in Tsc2 and p53 null MEF cells | Tsc2-/- p53-/- MEF, phospho-rpS6 immunofluorescence/PI, 24 h | Potency, µM (doses to about 38.3 µM), usual class: inhibitors | 44,000 tested, 0.78% active | AID 493208; also: nearly all actives have a fitted effect of over 50% in size
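Immunofluorescence of rpS6 phosphorylation in Tsc2-/-, p53-/- MEFs after 24 h compound exposure, normalized to propidium iodide signal. Activity is expressed as % positive cells, thresholded with 7.5 nM rapamycin.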
Numbers stand for hits; - = inactive; ? = inconclusive; . = not tested or not shown. A selection: hits, their analogues and other compounds. The true share with any hit is near 3%. Unless noted, calls follow the shape of the dose curve; as a rule, active = well fitted curve in the direction sought with a large enough effect; inconclusive = small, poorly fitted or top-dose-only effect, or another doubt; inactive = no such curve, though single readings can be large; an effect the other way counts as inactive or inconclusive.

SMILES	p53null 39C tox	SKOV3 invasion	S16 viability	p53null 32C tox	PMP22 txn	mTORC1 inh
O=C(NCc1ccccn1)c1cc(-c2ccc(-c3ccccc3)cc2)nc2ccccc12	7.94µM	.	.	.	.	.
O=C(Oc1ccccc1Cl)c1cc(-c2ccc3c(c2)OCCO3)on1	?	-	-	20µM	?	-
Nc1nc(N)c2nc(-c3cccc(O)c3)c(-c3cccc(O)c3)nc2n1	.	-	.	.	.	.
Cc1nn(C(C)C(=O)NC2CCC(C)CC2)c(=O)c2c1sc1ccccc12 (centres undefined)	20µM	-	-	?	?	2.1µM
O=S(=O)(NCC(c1cccs1)S(=O)(=O)c1ccccc1)c1ccc(F)c(C(F)(F)F)c1 (centres undefined)	-	-	20µM	-	?	-
O=C(NCc1ccco1)c1ccc(Cn2c(SCc3ccc(F)cc3)nc3cccnc32)cc1	12.6µM	-	-	?	-	-
O=S(=O)(Nc1cccc(-c2ccc(N3CCCCC3)nn2)c1)c1cccs1	10µM	-	.	16µM	.	-
Cc1ccc(-c2c(C)n3c4c(=O)n(C)c(=O)n(C)c4nc3n2CCCO)cc1	-	-	31.6µM	-	?	-
O=C(N/N=C/c1sc2ccccc2c1O)c1ccccc1	.	.	.	7.1µM	.	.
Cc1ccc(S(=O)(=O)c2nnn3c2nc(NC2CCCCC2)c2sccc23)cc1C	-	-	?	-	?	7.4µM
Cc1cccc(CS(=O)(=O)c2ncc(Cl)c(C(=O)Nc3nnc(C(C)C)s3)n2)c1	13µM	?	?	-	9.6µM	16µM
CCOC(=O)c1ccccc1NC(=O)n1ncc2cc(Cl)ccc21	-	-	-	-	-	-
COc1ccccc1Nc1c2c(nc3ccc(NC(=O)c4ccccc4F)cc13)CCCC2	-	?	?	-	?	?
NC(=O)c1ccccc1N/C=C/C(=O)c1cccs1	11µM	.	.	13µM	.	.
CCCCN1C(C(=O)c2ccccc2)=C(OC(C)=O)c2ccccc2S1(=O)=O	5µM	-	?	?	?	?
O=C(NCc1ccccc1)c1cc2sccc2n1Cc1ccc(Cl)cc1	-	-	-	-	-	-
O=c1cc(-c2cccc3c2Sc2ccccc2S3)oc(N2CCOCC2)c1	.	-	.	.	.	.
Cc1cncc2cccc(S(=O)(=O)N3CCCN(C(=O)CN)C[C@@H]3C)c12	.	-	.	.	.	.
CN1[C@H]2CC[C@H]1CC(OC(=O)c1c[nH]c3ccccc13)C2 (some centres undefined)	.	-	.	.	.	.
CC(=O)c1cccc(NS(=O)(=O)c2cc(-c3cnc(C4CC4)o3)ccc2C)c1	-	?	?	-	17µM	-
O=C(NCCCN1CCCCC1)c1ccc2c(c1)sc1nc(-c3ccc(F)cc3)cn12	-	?	?	-	?	-
O=S(=O)(NCC(c1ccco1)S(=O)(=O)c1cccs1)c1ccc(F)c(C(F)(F)F)c1 (centres undefined)	-	-	2.51µM	-	7.27µM	-
O=C(C[C@@H]1CC=CCCC(=O)O[C@H](c2ccccc2)CNC1=O)NCc1ccc(Cl)cc1	.	-	.	.	.	.
COc1ccc(OC)c(NC(=O)Nc2cccc(OCc3cc(=O)n4cc(C)ccc4n3)c2)c1	?	-	-	10µM	-	-
O=C(N[C@@H](c1ccccc1)[C@@H]1CCCCN1)c1cccc(C(F)(F)F)c1Cl	.	-	.	.	.	.
SMILES	p53null 39C tox	SKOV3 invasion	S16 viability	p53null 32C tox	PMP22 txn	mTORC1 inh
COCCOc1ccc2c(c1)ncn2-c1ccc2cccc(N3CCC(N)CC3)c2n1	.	-	.	.	.	.
CCc1ccc(S(=O)(=O)N(C(=O)c2ccncc2)c2ccc3oc(C)c(C(=O)OC)c3c2)cc1	-	-	?	-	?	?
CN(C)c1ccc(-c2nc3ncc(Cl)c(N4CCN(CC(=O)Nc5nccs5)CC4)c3[nH]2)cc1	.	-	.	.	.	.
CCCCN(C)CCNC(=O)C1CCN(c2nc3ccc(CC)cc3s2)CC1	3.16µM	?	?	?	?	11.7µM
CC(=O)c1ccc(N2CCN(S(=O)(=O)c3ccc4c(c3)CC(C)N4C(=O)C3CCC3)CC2)cc1 (centres undefined)	-	-	?	-	13µM	-
COc1ccc(-c2ccc3ncc4c(c3c2)n(-c2ccc(N3CCNCC3)c(C(F)(F)F)c2)c(=O)n4C)cn1	.	9.35µM	.	.	.	.
COc1ccc(NS(=O)(=O)c2cc(Br)cc3c2N(C(=O)C2CC2)CC3)cc1OC	-	-	-	-	14µM	?
CC(C)(O)[C@H]1CC[C@@](C)([C@H]2[C@@H](O)C[C@@]3(C)[C@@H]4C[C@H](O[C@@H]5O[C@H](CO)[C@@H](O)[C@H](O)[C@@H]5O)[C@H]5C(C)(C)[C@@H](O[C@@H]6OC[C@@H](O)[C@H](O)[C@@H]6O)CC[C@@]56C[C@@]46CC[C@]23C)O1	.	-	.	.	.	.
